Laboratory results reported in PMC6212833.
Over roughly 2,000 compounds, “B-score” has its median near -0.0024; the highest 2% begin near 4. The entries come from a sample that favours the highest values as a whole.

Tested on: Balamuthia mandrillaris (ATCC PRA-291) trophozoites, axenic culture
Assay: primary screen, b score
Conditions: 20 µM
Method: Screening of a clinically approved library of compounds, compiled by the Small Molecule Discovery Center (SMDC) at the UCSF, was completed at 20 µM in 0.2% DMSO. All 2,177 drugs in the library were stored as 10 mM stocks dissolved in 100% DMSO (Sigma-Aldrich) at −20°C. B. mandrillaris amoebae were resuspended in axenic medium and distributed into opaque 384-well plates (Corning) at a density of 3,000 amoebae per well using a BioMek NX liquid handler. Negative-control wells were treated with vehicle only (0.2% DMSO in axenic medium), and positive-control wells simulating total destruction of amoebae were seeded with amoeba lysate generated by 3 consecutive freeze-thaw cycles. Following 72 h of incubation, 30 µl of CellTiter Glo reagent (CTG; Promega) was added to each well. The luminescence was measured with a Promega GloMax-Multi+ plate reader at 2, 4, and 8 h after CTG addition. […] The B-score, representing a plate-based statistical approach for correcting row, column, and edge effects, was also calculated for each compound in the library (75).

For `[N-]=[N+]=CC(=O)OC[C@H](N)C(=O)O`, which B-score is on record?
The B-score was 4.05.

For `CC(=O)O[C@H]1C[C@H](O[C@H]2[C@@H](O)C[C@H](O[C@H]3[C@@H](O)C[C@H](O[C@H]4CC[C@@]5(C)[C@H](CC[C@@H]6[C@@H]5C[C@@H](O)[C@]5(C)[C@@H](C7=CC(=O)OC7)CC[C@]65O)C4)O[C@@H]3C)O[C@@H]2C)O[C@H](C)[C@H]1O[C@@H]1O[C@H](CO)[C@@H](O)[C@H](O)[C@H]1O`, which B-score is on record?
Its B-score is 0.168.

`CN1C[C@H](CNC(=O)OCc2ccccc2)C[C@@H]2c3cccc4c3c(cn4C)C[C@H]21` was tested. Which B-score did it give?
The B-score was -0.657.

Which B-score does the source give for `CC(C)C[C@H](CN)CC(=O)O` here?
The B-score was 1.41.

For `O=C1C[C@@H]2OCC=C3CN4CC[C@]56c7ccccc7N1[C@H]5[C@H]2[C@H]3C[C@H]46`, which B-score is on record?
Its B-score is 0.0173.
